In PubChem BioAssay (NCI):
About 79,000 compounds went through this panel and 15% of them were active in at least one assay; those are over-represented in the sample as a whole. A number with no mark means an inactive call. The source made the active and inactive calls. No stated cut-off is given here; in the data, active means growth inhibition above about 70%; inactive means the rest.

Legend:
[1] = NCI Yeast Anticancer Drug Screen. Data for the rad50 strain (AID 155);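 further: 0% = growth of vehicle-only cultures of the same strain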; conditions: S. cerevisiae rad50 strain growth inhibition, stronger effect = higher value
Summary of the method: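 Relative growth inhibition (compound vs vehicle) was measured in yeast with a defined repair-gene alteration.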

[2] = NCI Yeast Anticancer Drug Screen. Data for the mec2-1 strain (AID 157); conditions: S. cerevisiae mec2-1 strain, stronger effect = higher value
Summary of the method: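 Vehicle-treated cultures served as reference for growth inhibition of compound-exposed mec2-1 yeast.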

[3] = NCI Yeast Anticancer Drug Screen. Data for the sgs1 mgt1 strain (AID 161);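 further: 0% = growth of cultures given vehicle only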; conditions: S. cerevisiae sgs1 mgt1 strain, stronger effect = higher value
Summary of the method: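 Read-out: growth inhibition vs vehicle controls. Cells: mutant yeast strain deficient in DNA damage repair.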

[4] = NCI Yeast Anticancer Drug Screen. Data for the cln2 rad14 strain (AID 165);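 further: 0% = growth equal to vehicle treated cultures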; conditions: S. cerevisiae cln2 rad14 strain, stronger effect = higher value
Summary of the method: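 Each compound was tested on cln2 rad14 yeast. Inhibition of growth was calculated against vehicle-exposed controls.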

[5] = NCI Yeast Anticancer Drug Screen. Data for the bub3 strain (AID 167); conditions: S. cerevisiae bub3 mutant strain, stronger effect = higher value
Summary of the method: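 Screening used yeast with an engineered genetic alteration affecting cell cycle control. Compound-exposed cultures were compared with vehicle cultures, and reduced growth was taken as inhibition.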

[6] = NCI Yeast Anticancer Drug Screen. Data for the mlh1 rad18 strain (AID 175); conditions: S. cerevisiae mlh1 rad18 strain growth inhibition, stronger effect = higher value
Summary of the method: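 Vehicle-treated cultures served as the reference for growth inhibition in a yeast strain carrying DNA damage repair alterations exposed to each compound.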

[7] = at 5.0 µM (retest, dose inferred, filed as 0.5)
[8] = at 50.0 µM (retest, dose inferred, filed as 5.0)

Compound	growth inhibition [1, 7]	growth inhibition [1, 8]	growth inhibition ([1]; at 50.0 µM)	growth inhibition [2, 7]	growth inhibition [2, 8]	growth inhibition ([2]; at 50.0 µM)	growth inhibition [3, 7]	growth inhibition [3, 8]	growth inhibition ([3]; at 50.0 µM)	growth inhibition [4, 7]	growth inhibition [4, 8]	growth inhibition ([4]; at 50.0 µM)	growth inhibition [5, 7]	growth inhibition [5, 8]	growth inhibition ([5]; at 50.0 µM)	growth inhibition [6, 7]	growth inhibition [6, 8]	growth inhibition ([6]; at 50.0 µM)
CC(C)C(O)C(C)C	5%	1%	83% (active)	0%	-3%	-2.45%	-1%	0%	4.95%	4%	-1%	17.1%	1%	-7%	13.7%	4%	2%	49.5%
NC(=Nc1ccccc1)c1ccc2c(c1)c1c(n2Cc2ccccc2)CCCC1	-9%	99% (active)	99.3% (active)	-7%	97% (active)	99.2% (active)	-5%	99% (active)	99.6% (active)	-5%	94% (active)	94.9% (active)	-2%	92% (active)	98.2% (active)	-1%	99% (active)	99.7% (active)
Cc1cc([N+](=O)[O-])cc(C)c1OC(=O)Nc1c(Cl)cccc1Cl	37%	37%	31.6%	30%	45%	22.1%	46%	71% (active)	55.4%	32%	36%	22.1%	24%	68%	23.1%	48%	56%	24.1%
COc1ccc(N=Nc2ccc3oc(=O)c(C(=O)Nc4ccc(Cl)cc4)cc3c2)cc1	29%	98% (active)	98.5% (active)	16%	98% (active)	98.9% (active)	0%	98% (active)	98.3% (active)	16%	98% (active)	98.3% (active)	14%	97% (active)	98.8% (active)	33%	99% (active)	98.7% (active)
CC(C)OP(=O)(CCCCCCCCC/C=C/c1ccc2c(c1)OCCOCCOCCOCCO2)OC(C)C	20%	98% (active)	97.8% (active)	4%	99% (active)	92.3% (active)	-4%	98% (active)	98.2% (active)	7%	98% (active)	97.3% (active)	-11%	99% (active)	98.3% (active)	24%	99% (active)	98.1% (active)
O=C(/C(O)=C(\O)C(=O)N(C1CCCCC1)C1CCCCC1)N(C1CCCCC1)C1CCCCC1	25%	93% (active)	96.9% (active)	-2%	89% (active)	98.2% (active)	20%	87% (active)	96.8% (active)	-4%	66%	79.7% (active)	4%	95% (active)	95.5% (active)	14%	86% (active)	97.8% (active)
O=C(c1c(F)c(F)c(F)c(F)c1F)n1c(=S)n(C(=O)c2c(F)c(F)c(F)c(F)c2F)c2ccccc21	11%	96% (active)	42%	19%	90% (active)	71.4% (active)	14%	93% (active)	62.3%	-2%	53%	8.45%	2%	91% (active)	49.1%	29%	95% (active)	86.1% (active)
O=C1Nc2ccc([N+](=O)[O-])c3c([N+](=O)[O-])ccc1c23	4%	82% (active)	79% (active)	11%	81% (active)	47.4%	3%	88% (active)	57.5%	0%	39%	69.8%	2%	70% (active)	34.2%	47%	94% (active)	90.7% (active)
CC(=O)O[C@@H]1CC(C)C2CC2C2=C(C(O)OC2O)[C@@H]1C(C)CCC=C(C)C (stereo not given in full)	19%	98% (active)	91.9% (active)	92% (active)	99% (active)	93.7% (active)	25%	98% (active)	93% (active)	86% (active)	98% (active)	90% (active)	99% (active)	98% (active)	92.4% (active)	78% (active)	98% (active)	91.5% (active)
NC(=O)C#CC#CC#CCO	11%	62%	92.8% (active)	24%	62%	94.8% (active)	18%	78% (active)	94% (active)	25%	39%	91.8% (active)	38%	77% (active)	93.5% (active)	19%	67%	92.7% (active)
